Assay results published in PubChem BioAssay AID1259417 (TB Discovery Research, Infectious Disease Research Institute, 2018).
The whole screen tested about 1,100 compounds, of which about 760 (69%) were called active. How the calls were made is not given here. The set was probably picked from earlier hits. This is one part of the list.

Test: M. tuberculosis growth inhibition, HTS (AID 1259417);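 further: bacteria grown with compound for 5 days at 37 °C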
Conditions: stronger effect = higher value, concentration not given here
[1] = M. tuberculosis DsRed fluorescence growth inhibition
[2] = M. tuberculosis growth inhibition

Compound | inhibition [1] | inhibition [2] [%]
Cc1cc(C2N=C(N)Nc3nc4ccccc4n32)c(C)n1-c1ccccc1Cl (stereo not drawn) | -7.08% (inactive) | -25.2
Cc1c(Cl)ccc(OCCCN2CCCC(C)C2)c1C (stereo not drawn) | 99.2% (active) | 92.6
CCOC(=O)CCc1c(C)c(C#N)c2[nH]c3ccccc3n2c1=O | 98.3% (active) | 96.2
CCOC(=O)c1c(NC(=O)c2ccc([N+](=O)[O-])c(C)c2)sc(C)c1-c1ccccc1 | 2.11% (inactive) | -28.3
CCCCn1c(O)c(/C=C2\C=CC=N2)c(=O)[nH]c1=O | 58.2% (active) | 89.6
Cc1ccc(C)c(N=Nc2nc3ccccc3n2C)c1 | 100% (active) | 99.1
Cc1ccc(Nc2nc(NCc3ccco3)c3ccccc3n2)cc1 | 69% (active) | 45.4
CCOc1cc(CNCCO)cc(Br)c1OCc1ccc(Cl)cc1Cl | 37.7% (active) | 41.3
CCCCCCCCOC(=O)c1c(CSC(=N)N)n(C)c2cc(Br)c(OC(C)=O)cc12 | 26.7% (inactive) | 4.13
Cc1ccc(-c2nnc(SCC(=O)Nc3cc(C)on3)o2)cc1 | 2.19% (active) | 50.5
CCC(C)c1ccc(O)c(NC(=S)NC(=O)c2ccc(-c3ccc(Cl)cc3)o2)c1 (stereo not drawn) | 74.3% (active) | 78.2
Cc1ccc(S(=O)(=O)NC(=O)Oc2cccc3cccnc23)cc1 | -0.272% (inactive) | -10.4
O=C(NC(=S)N1CCc2ccccc21)c1ccccc1 | 20.8% (inactive) | 20.4
O=C(c1ccco1)N(CCCn1ccnc1)c1nc2c(F)cc(F)cc2s1 | 97.5% (active) | 98.1
CC12CC3CC(C)(C1)CC(C(=O)Nc1nc4ccccc4s1)(C3)C2 | 98.3% (active) | 97.6
CSc1ccc(C(CC(=O)c2ccccc2)Nc2ccc(F)cc2)cc1 (stereo not drawn) | 19.6% (inactive) | 21.6
CCOC(=O)COc1ccc2c(=O)c(-c3ccccc3OC)coc2c1 | 10.9% (inactive) | 27
O=C(Nc1nnc(-c2ccccc2Cl)o1)c1cccc(Oc2ccccc2)c1 | 94% (active) | 93.2
CC(C)(C)c1ccc(OCCN2C(=O)C(=O)c3cc(Br)ccc32)cc1 | -0.55% (inactive) | -12
CSc1nsc(SCC(=O)Nc2ccc(OC(C)=O)cc2)n1 | 8.33% (inactive) | 24.6
O=C(Nc1nnc(-c2ccc3c(c2)CCCC3)o1)c1ccco1 | 9.46% (inactive) | 22.5
COC(=O)COc1ccc(NC(=O)COc2cccc(C)c2)cc1 | 68.1% (active) | 90.9
Cc1ccc(C)c(-c2nnc(NC(=O)C(C)C)o2)c1 | 67% (active) | 78.6
CC(Nc1nc(N2CCCCC2)nc2ccccc12)c1ccccc1 (stereo not drawn) | 98.6% (active) | 98.9
